Article PMC4336329 (PLoS ONE, 2015)
Screen size: about 310,000 compounds; about 2,200 (0.71%) showed an effect of 50% or more. The effect is printed as a negative number. The entries come from a sample that favours strong results as a whole.

molecular target: human ether-à-go-go-related gene (hERG) potassium channel (human, UniProt Q12809); test: primary screen, population patch clamp on CHO cells stably expressing hERG; higher = less effect of the substance
Sequence (Q12809 whole entry, looked up): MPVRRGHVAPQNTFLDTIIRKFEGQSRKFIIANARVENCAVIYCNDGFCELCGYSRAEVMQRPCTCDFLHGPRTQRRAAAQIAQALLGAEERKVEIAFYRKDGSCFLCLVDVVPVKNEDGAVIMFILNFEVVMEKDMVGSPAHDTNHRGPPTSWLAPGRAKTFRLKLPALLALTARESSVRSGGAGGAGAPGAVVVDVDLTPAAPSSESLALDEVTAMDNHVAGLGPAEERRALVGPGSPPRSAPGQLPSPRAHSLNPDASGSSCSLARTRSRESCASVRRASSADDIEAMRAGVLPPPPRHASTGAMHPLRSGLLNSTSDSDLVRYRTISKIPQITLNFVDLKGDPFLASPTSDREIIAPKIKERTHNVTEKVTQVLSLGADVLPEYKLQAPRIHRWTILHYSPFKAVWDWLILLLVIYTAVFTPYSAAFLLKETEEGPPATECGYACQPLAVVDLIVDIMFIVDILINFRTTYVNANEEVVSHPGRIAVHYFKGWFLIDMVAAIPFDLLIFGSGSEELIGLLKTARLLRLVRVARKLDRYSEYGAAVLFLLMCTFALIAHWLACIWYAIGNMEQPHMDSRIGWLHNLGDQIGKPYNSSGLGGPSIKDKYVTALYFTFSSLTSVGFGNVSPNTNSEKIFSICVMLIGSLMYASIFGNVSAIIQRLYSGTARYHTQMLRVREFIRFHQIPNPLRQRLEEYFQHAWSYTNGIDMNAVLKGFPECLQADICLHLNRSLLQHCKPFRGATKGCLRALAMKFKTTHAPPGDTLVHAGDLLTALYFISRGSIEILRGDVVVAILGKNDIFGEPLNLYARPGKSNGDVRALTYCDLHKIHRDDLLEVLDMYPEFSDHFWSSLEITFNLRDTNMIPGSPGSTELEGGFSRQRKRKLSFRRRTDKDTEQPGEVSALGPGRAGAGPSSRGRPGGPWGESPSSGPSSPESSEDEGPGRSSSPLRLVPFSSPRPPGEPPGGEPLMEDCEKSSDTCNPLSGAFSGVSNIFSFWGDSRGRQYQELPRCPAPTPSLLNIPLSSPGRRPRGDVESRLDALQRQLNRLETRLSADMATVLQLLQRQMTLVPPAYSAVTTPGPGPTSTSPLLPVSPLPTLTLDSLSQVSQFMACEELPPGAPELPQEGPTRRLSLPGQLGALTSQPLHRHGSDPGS

Compound | hERG current change (%, negative = inhibition) at 1uM [%]
CN(Cc1c(F)cccc1Cl)C(=O)CNC(=O)c1ccc2c(c1)OCO2 | 13.8
CCOc1ccc2nc(C)cc(Nc3ccc(N4CCOCC4)cc3)c2c1.Cl | -60.6
O=C(NCc1n[nH]c(=S)n1-c1cccc(Cl)c1)c1cccs1 | 9.04
CSc1ccc(CN2CCC(Oc3ccc(C(=O)N4CCCC4)cc3)CC2)cc1 | -56.4
CCC(C)(C)c1ccc(OCCCC[n+]2ccccc2)c(C(C)(C)CC)c1.[Br-] | -28.5
Cc1cc(OCCN2CCC(Cc3ccccc3)CC2)ccc1[N+](=O)[O-].O=C(O)C(=O)O | -53.5
Br.O=C(CN1CCCCC1CO)c1ccc(OC(F)F)cc1 (stereo not shown) | -21.3
CCCCNc1ccccc1C(=O)OCC(=O)Nc1ccc(S(N)(=O)=O)cc1 | 0.586
CN1C(=O)c2ccccc2C(C(=O)O)C1c1cccc(Cl)c1 (stereo not shown) | 8.65
N=c1c(C(=O)NCCN2CCOCC2)cc2c(=O)n3ccccc3nc2n1CCc1ccccc1 | -33.1
O=C(NCc1ccco1)C1CCCN(S(=O)(=O)c2ccc(-n3cnnn3)cc2)C1 (stereo not shown) | -26.8
Fc1ccc(C(c2nnnn2Cc2cccs2)N2CCN(C3CCCCC3)CC2)cc1 (stereo not shown) | -46.6
OC(CN1CCN(c2ccc(F)cc2)CC1)c1ccc(Cl)cc1 (stereo not shown) | 2.87
CCN(CC)CCSc1nc2ccccc2n1Cc1ccccc1.Cl | -79
CCOc1nc(S(=O)(=O)c2ccc(C)cc2)c(Cl)s1 | 7.74
Cn1c(CCN2CCN(c3ccccn3)CC2)nc2cc(NS(=O)(=O)c3ccc(Cl)cc3)ccc21 | -69.2
CC1(C)CC(c2nc(-c3ccc([N+](=O)[O-])cc3)cs2)CCO1 (stereo not shown) | 9.08
COc1ccc(CN2CCN(CC(=O)Nc3ccccc3C(=O)NC3CC3)CC2)cc1F | -99.6
COc1ccc(C[C@@H]2CN3C(=NC[C@@H]3C)N2C[C@H](C)NC(=O)CCC2CCCCC2)cc1 | -20.8
CCOC(=O)c1ccc(CNCc2ccc(C)cc2)cc1 | -1.83
Cc1c(C(=O)O)c(-c2ccccc2)nn1-c1ccccc1 | 10.8
COc1ccc2nc3sc(C(=O)N4CCN(C)CC4)cc3cc2c1 | -12
C[C@H](NC(=O)c1nc[nH]c1C(=O)N[C@@H](CCCCNC(=O)OC(C)(C)C)C(=O)OC(C)(C)C)c1ccccc1 | 19.1
COCCCNCCC(CCC(C)C)c1ccc2c(c1)OCO2.Cl (stereo not shown) | -85.8
O=C(O)CCn1c2c(c3ccccc31)CCCC2 | 19.5

Compound | hERG current change (%, negative = inhibition) at 1uM [%]
CCOC(=O)C1(CCOc2ccccc2)CCN(Cc2nccn2CC)CC1 | -5.37
CCC1CCCN1Cn1cnc2c([nH]c3ccccc32)c1=O (stereo not shown) | -45.7
CN(CC1CCCN(CCc2cccc(C(F)(F)F)c2)C1)C(=O)c1ccc2nc[nH]c2c1 (stereo not shown) | 5.78
COCCNCCCOc1ccc(Br)cc1Cl.O=C(O)C(=O)O | 0.786
O=C1NC(=O)C(CCc2ccncc2)(CCc2ccncc2)C(=O)N1Cc1ccc(F)cc1 | -78.2
Cl.O=C(CCN1CCOCC1)Nc1ccc(Cl)cc1 | 8.71
CCN1/C(=C2\C(=O)N(c3ccccc3)N=C2C)C=Cc2cc(C)ccc21 | -1.41
CCOc1ccc(N/C(N)=N/c2nc(C)cc(C)n2)cc1 | 4.81
COc1cc(C(=O)N2CCC(n3cnc4cc(F)ccc43)CC2)cc(OC)c1OC | -9.25
Cc1cc(C)c([C@@H]2C[C@H]3CN(C4CCCC4)C(=O)[C@]34CCCN24)c(-n2cccn2)c1 | -71.7
Cn1c(C(=O)N2CCN(c3ccc(Cl)cc3)CC2)cc2c(=O)[nH]c3ccccc3c21 | -56
O=C(Oc1ccc(C(=S)N2CCCCC2)cc1)c1ccccc1 | 7.88
CC1CCC(C(C)C)C(OC(=O)COC(=O)c2cccn2C)C1 (stereo not shown) | 17.6
Cc1ccc(C(=O)c2c3ccc([N+](=O)[O-])cc3[n+]([O-])n2CCCC(N)=O)cc1 | -11.4
Nc1ccc(O)cc1 | 10.2
O=C(NCc1ccncc1)c1nc(-c2cccs2)no1 | -0.652
O=C(CN1CCOCC1)Nc1ccc(Br)cc1C(=O)c1ccccc1 | -3.67
O=C(NCCOc1ccccc1)C1CCC(=O)N(CCc2ccc(Cl)cc2)C1 (stereo not shown) | -45
CCCCN(C(=O)c1ccc(C)c(S(=O)(=O)N2CCOCC2)c1)c1c(N)n(CCCC)c(=O)[nH]c1=O | 5.43
COC(=O)c1sc(NC(=S)NC(=O)c2ccccc2F)nc1C | 2.7
O=C(CN(Cc1ccccc1)S(=O)(=O)c1ccc(F)cc1)NCc1ccncc1 | -9.19
COc1cccc(CNC(=O)CCC2CCCN(c3cc(C)nc(N4CCCC4)n3)C2)c1 (stereo not shown) | -74
O=C(NCCN1CCN(C(=O)c2ccc([N+](=O)[O-])cc2)CC1)C(=O)NCc1ccccc1 | -85.9
O=C(Cn1nc(-c2ccccc2)ccc1=O)Nc1ccc(-n2cnnn2)cc1 | 9.23
